FLuc modulator – counter-screen for miR-21 project: firefly luciferase inhibitors or activators | P08659 | purified FLuc, Km substrates, luminescence inhibition | Potency, µM (series often up to 57.5 µM), for the others: at the top dose activity change, negative = inhibition, hits mostly inhibitors | 360,000 compounds, 6.9% hits;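 also: plate controls were vehicle for no effect and reference inhibitor for full effect; nearly all actives have a fitted effect of over 55% in size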
Target sequence (P08659 whole entry, looked up): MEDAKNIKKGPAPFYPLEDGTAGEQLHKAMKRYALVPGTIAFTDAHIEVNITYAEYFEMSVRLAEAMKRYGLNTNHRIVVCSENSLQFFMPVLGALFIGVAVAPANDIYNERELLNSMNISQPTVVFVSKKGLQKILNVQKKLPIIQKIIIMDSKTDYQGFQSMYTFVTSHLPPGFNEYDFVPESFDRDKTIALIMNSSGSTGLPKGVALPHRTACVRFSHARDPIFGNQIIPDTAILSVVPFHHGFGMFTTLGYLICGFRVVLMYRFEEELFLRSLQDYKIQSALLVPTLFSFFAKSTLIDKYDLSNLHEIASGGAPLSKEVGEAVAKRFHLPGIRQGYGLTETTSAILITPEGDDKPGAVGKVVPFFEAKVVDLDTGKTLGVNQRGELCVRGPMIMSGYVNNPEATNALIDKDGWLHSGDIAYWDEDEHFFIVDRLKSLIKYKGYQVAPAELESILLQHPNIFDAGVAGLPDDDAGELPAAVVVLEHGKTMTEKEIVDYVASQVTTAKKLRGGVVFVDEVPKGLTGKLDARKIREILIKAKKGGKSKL
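Biochemical qHTS of compounds, final roughly 60 µM downward over six points, against 10 nM purified firefly luciferase using Km concentrations of substrates (10 uM D-luciferin, 10 uM ATP) in Tris acetate pH 7.5 buffer; luminescence output.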
SMN2 splice up – enhancers of SMN2 splice variant expression; AID 1458; 210,000 compounds, 2.8% hits; Potency, µM (top dose mostly 46.1 µM), without a hit: at the highest dose activity change, positive = activation, usual class: activators; HEK293 SMN2-luciferase splicing reporter, luminescence, 30-36 h; also: % of control where 0% means no effect; nearly all actives have a fitted effect of over 55% in size
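HEK293 cells carry an SMN2 minigene-luciferase reporter in which exon 7 inclusion puts luciferase in frame. Cells were seeded at 2000 cells/well, attached for 10-12 hours, then exposed to compounds for 30-36 hours at 37C before ONE-Glo luminescence.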
Rab9 promoter act – activates the Rab9 promoter; Potency, µM (series often up to 9.22 µM), without a hit: at the top dose activation, negative = inhibition, hits mostly activators; 320,000 compounds, 2.8% hits; AID 485297; Huh7 Rab9 promoter-luciferase reporter, luminescence, 24 h; also: % of control where 0% means no effect; nearly all actives have a fitted effect of over 60% in size
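Luminescence from Amplite-detected luciferase (10 minutes, ambient) reports Rab9 promoter activation. Before that, stable Rab9-luciferase Huh7 cells (1500/well, reduced-serum OP-MEM I plus 10% FBS) were exposed to compound for 24 hours at 37C.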
ELG1 genotox – inducers of genotoxicity in HEK293T ELG1-luciferase cells; 330,000 compounds, 1.3% hits; Potency, µM (top dose mostly 46 µM), inactives show top-dose activity change, positive = activation, actives largely listed as activators; HEK293T ELG1-luciferase reporter, luminescence, 16 h; also: % of control where 0% means no effect; nearly all actives have a fitted effect of over 60% in size
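HEK293T cells expressing luciferase-tagged ELG1 were exposed to compound or DMSO vehicle for 16 hr at 37 °C and 5% CO2. Luciferase activity was then measured with ONE-Glo after 30 min at room temperature.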
NPC1 promoter act – activators of NPC1 promoter | Huh7 NPC1 promoter luciferase reporter, 24 h | 320,000 compounds, 2.4% hits | Potency, µM (top dose mostly 9.22 µM), without a hit: at the highest dose activation, hits mostly activators; also: % of control where 0% means no effect; nearly all actives have a fitted effect of over 60% in size
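NPC1 promoter–luciferase Huh7 cells; 24 h compound; luminescence.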
Starred values were filed as active, the others as inactive; ? = inconclusive; nt = not tested or not shown; [ ] = another dose, or the depositor's remark. An excerpt weighted towards active compounds, which were near 7.4% of everything screened. Calls follow the shape of the dose curve; as a rule, active = well fitted curve in the direction sought with a large enough effect; inconclusive = small, poorly fitted or top-dose-only effect, or another doubt; inactive = no such curve, though single readings can be large; an effect the other way counts as inactive or inconclusive. Potency is read from the fitted curve at half-maximal effect.

SMILES	FLuc modulator	SMN2 splice up	Rab9 promoter act	ELG1 genotox	NPC1 promoter act
Cc1ccc(/C=N\Nc2cn[nH]c(=O)c2Cl)cc1	24µM*	18%	?	21µM*	29%
CCc1ccc(S(=O)(=O)c2nnn3c2nc(NC(C)C)c2cc(Cl)ccc23)cc1	-1%	2%	nt	nt	nt
COC(=O)CNC(=O)c1cccc(-c2ccc(OC)cc2)c1	19µM*	4%	15%	4%	8%
Cc1nnc2n(c1=O)N=C(c1ccc(Cl)cc1)CS2	2%	2µM*	0.5µM*	29%	1µM*
CSc1ncc2c(=O)[nH]c(-c3ccccc3)nc2n1	?	nt	0%[1.84 µM]	4%	-2%
COc1ccc(C(=O)Nc2ccccc2C(=O)O)cc1NC(=O)C(c1ccccc1)c1ccccc1	13µM*	nt	22%	4%	20%
CCc1ccc(NC(=O)Nc2ccccc2OCc2cc(=O)n3ccccc3n2)cc1	0.21µM*	nt	nt	nt	nt
Cc1nc2ccc(NC(=O)c3ccc(Cl)c(NC(=O)c4cccs4)c3)cc2s1	13µM*	12%	-2%	1%	4%
Cc1cc2c(NC(=O)Nc3ccccc3)cccc2nn1	-15%	nt	1%	?	-2%
O=C(CCN1C(=O)c2ccccc2C1=O)Nc1ccc(-c2nc3ccccc3o2)cc1	2%	8.9µM*	1.4µM*	1.5µM*	2.2µM*
O=c1c2cc(-c3ccccc3)sc2nc2n1CCC2	3µM*	3.2µM*	0.63µM*	1.2µM*	0.5µM*
COc1ccc(N2C(=O)CSC2c2cccc(F)c2)cc1 (stereo not given)	-4%	nt	-5%	0%	5%
Cc1ccc(C)c(N(CC(=O)NC2CCCC2)C(=O)CCC(=O)Nc2cc(C)on2)c1	0%	nt	0%	-5%	0%
CN1C(=O)/C(=C/c2cccc([N+](=O)[O-])c2)C(=O)N1c1ccccc1	15µM*	nt	-2%	?	-2%
COc1cccc(C2C(C(=O)c3cc4ccccc4o3)=C(O)C(=O)N2CCN2CCOCC2)c1 (stereo not given)	0%	nt	4%	2%	6%
CC(=O)Oc1ccc(C(=O)Nc2cccc(C(=O)NC(C)(C)C)c2)cc1	19µM*	-23%	-8%	1%	2%
O=C(/C=C/Nc1ccc(Br)cc1F)c1ccccc1	0.11µM*	-43%	0.45µM*	?	1.3µM*
Cc1ccc(CC(=O)Nc2nc3ccccc3s2)cc1	19µM*	6%	?	3%	?
Cc1ccc2oc(C(=O)Nc3nnc(C)s3)c(C)c2c1	1.7µM*	16µM*	1.4µM*	5.8µM*	3.2µM*
COc1ccc(Nc2cc(Nc3ccccc3)ncn2)cc1	?	nt	2µM*	?	2µM*
O=C(Nc1c(C(=O)Nc2cccc(F)c2)oc2ccccc12)c1cc2ccccc2o1	?	12%	nt	nt	nt
CN(C(=O)CCc1nc2ccccc2s1)c1ccccc1	-3%	13%	-6%	?	-1%
CCN1C(=O)c2cccc3c(NC(=O)c4ccc(S(=O)(=O)N5CCOCC5)cc4)ccc1c23	0%	?	-3%	?	-4%
COc1cc(/C=N/NC(=O)c2cc3c(ccc4ccccc43)o2)cc(OC)c1O	4.8µM*	nt	-4%	0%	-2%
COC(=O)Cc1ccc(NC(=S)N2CCCC(CO)C2)cc1 (stereo not given)	0.85µM*	nt	?	?	?
SMILES	FLuc modulator	SMN2 splice up	Rab9 promoter act	ELG1 genotox	NPC1 promoter act
CC(C)C(=O)N1CCN(c2nc(-c3ccc(Cl)cc3)cs2)CC1	-1%	nt	-6%	3%	-6%
Cc1ccc(N=c2sc(C)c(C)n2C)cc1	21µM*	?	?	?	?
O=C(O)C(=Cc1ccnc2ccccc12)C(=O)O	nt	-5%[9.22 µM]	nt	nt	nt
CC(C)(C)C#CC(CCc1ccccc1)OS(N)(=O)=O (stereo not given)	-3%	nt	-6%	-1%	-3%
Cc1cc2nc(N3CCN(C(=O)c4cccs4)CC3)sc2cc1C	?	nt	2.8µM*	10%	4µM*
OCc1nc2ccccc2n1CCCOc1ccccc1	11µM*	11µM*	?	?	?
O=C(CNC(=O)c1ccccc1Cl)c1ccccc1	11µM*	nt	0.4µM*	9.2µM*	2.8µM*
CCN(CC(=O)Nc1c(F)cccc1F)C(=O)C1CCN(S(=O)(=O)c2ccc(C)cc2C)CC1	-1%	nt	-5%	-19%	4%
O=C(NN=C(Cc1ccccc1)Cc1ccccc1)c1ccccc1O	12µM*	1%	-18%	1%	-6%
Cc1cc2nc(/C(C#N)=C\c3ccc(-c4ccccc4C(=O)O)o3)[nH]c2cc1C	1.5µM*	nt	5%	3%	18%
Cc1ccc(/C=C2\SC(N3CCCCC3)=NC2=O)cc1	19µM*	nt	?	12%	30%
CCCN1C(=O)c2[nH]nc(-c3ccccc3O)c2C1c1ccc(OCc2ccccc2)c(OCC)c1 (stereo not given)	0%	5%	nt	nt	nt
NC(=O)c1cc2ccccc2o/c1=N/NC(=O)c1cccs1	-3%	15%	6%	-2%	12%
O=C(Nc1ccc(Cl)c(Cl)c1)Nc1ccc(Br)cc1F	-16%	-22%	0%	-2%	-1%
CCOC(=O)c1ccc2[nH]c(C)cc(=O)c2c1	-2%	-15%	2%	4%	-2%
Cc1cc(C)nc(Nc2n[nH]c(COc3cccc4ccccc34)n2)n1	10%	2%	-16%	0%	-27%
Cc1ccc(NC(=S)NCc2ccco2)c(C)c1	2%	nt	-2%	0%	-2%
CCOc1ccc2nc(NC(=O)CN3CCC(n4nnc5cc(F)ccc54)CC3)sc2c1	?	-73%	-9%	-44%	0%
COc1ccc(N=[N+]([O-])c2ccc(OC)cc2)cc1	nt	7.1µM*	nt	nt	nt
Cc1ccc(C(=O)c2oc3nc(C)cc(C)c3c2N)cc1	13µM*	-4%	-10%	2%	-1%
NNC(=O)CSc1ncc(-c2ccccc2)[nH]1	-4%	nt	0%	8%	-5%
COc1ccc(/C(C)=N/Nc2nc3ccccc3nc2C)cc1OC	3µM*	nt	3%	1%	20%
CC(C)Cc1csc(NC(=O)c2ccc(Cl)cc2)c1C(=O)O	?	20µM*	0%	0%	11%
CC(C)C(NC(=O)C(Cc1ccc(O)cc1)NC(=O)C(NC(=O)C(F)(F)F)C(C)C)C(=O)O (stereo not given)	nt	3%	nt	nt	nt
Cc1cc(N2CCN(C)CC2)n2nc(-c3ccc(Cl)cc3)nc2n1	-18%	-11%[9.22 µM]	-6%	5%	0%
COc1ccc(-c2cc3ccc(OC(C)C(=O)O)cc3oc2=O)cc1 (stereo not given)	27µM*	nt	27%	?	22%
O=C(Nc1ccc(F)cc1)Nc1ccc2c(c1)CCC2	?	nt	2.2µM*	?	2.5µM*
N[C@H](C(=O)O)[C@H](Cc1ccccc1)C(=O)O	nt	nt	11%[46.1 µM]	nt	2%[46.1 µM]
